Measurements from ChEMBL document CHEMBL3988442, “University of Dundee, Small-Polar-MMV Screening Library” (2021).
The campaign covered roughly 69,000 compounds. About 1,000 (1.4%) showed an effect of 50% or more. For the sample, strong results were picked, then their nearest neighbours and some compounds at random.

Test system: Leishmania donovani
Assay: Leishmania intramacrophage assay
Assay type: functional, organism-based
Set-up: scale not given: in the data most compounds retested in dose-response had high values

| Compound | Percent Effect (30.3 µM, […]) [%] | Percent Effect (30 µM, 30.03 µM) [%] |
| --- | --- | --- |
| O=C(O)C(F)(F)F.O=C(O)C(F)(F)F.c1cncc(OC[C@]23COC[C@H]2CN(C2CCC2)C3)c1 | 24.17 |  |
| Cc1noc([C@@H]2C[C@H]3OCC[C@H]3N(C(C)C)C2)n1.O=C(O)C(F)(F)F | -1.476 |  |
| Cc1ccc(N2CCO[C@H]3CN(Cc4ccccn4)C[C@H]32)nn1.O=C(O)C(F)(F)F.O=C(O)C(F)(F)F.O=C(O)C(F)(F)F | 63.6 |  |
| O=C(O)C(F)(F)F.O=C(O)C(F)(F)F.c1cnc(N2CCCC3(CCN(CC4CC4)C3)C2)nc1 (centres undefined) | 29.01 |  |
| Cc1cccc(-c2ncc(CNC(C)Cc3ncccc3C)cn2)c1 (centres undefined) | -19.51 |  |
| Cc1oncc1C(=O)N1CC[C@H]2[C@H](C[C@@H](CN3CCCC3)N2C)C1.O=C(O)C(F)(F)F.O=C(O)C(F)(F)F | 25.5 |  |
| C[C@H]1C[C@H]2CN(Cc3ccccn3)CC[C@@H]2O1.O=C(O)C(F)(F)F.O=C(O)C(F)(F)F | 19.92 |  |
| CCOc1ccc(C2SCC(=O)Nc3c2c(=O)[nH]n3C(C)C)cc1 (centres undefined) | -0.8562 |  |
| Cc1cc(CN2CC[C@@H]3O[C@@H](c4nnc(C)o4)C[C@H]3C2)no1 | 55.35 |  |
| N#Cc1ccc(NC2CCN(c3ncccn3)CC2)cc1Cl | -22.27 |  |
| CC(C)(C)NC(=O)CNc1ccc(C#N)c(C(F)(F)F)c1 | 3.3 |  |
| COCC1CN(c2ccc(C#N)c(Cl)c2)CCO1 (centres undefined) | 27.15 |  |
| CC(C)NC(=O)c1ccc2c(c1)C1(CCN(C)CC1)C(=O)N2.O=C(O)C(F)(F)F | 1.546 |  |
| c1ccc(CN2C[C@@H]3OCCN(CC4CCCO4)[C@@H]3C2)nc1 (some centres undefined) |  | 15.57 |
| O=C(Nc1cccnc1)[C@H]1C[C@H]2OCC[C@H]2N(CC2CC2)C1.O=C(O)C(F)(F)F.O=C(O)C(F)(F)F | 5.172 |  |
| CCN1CCC2(CC1)C(=O)Nc1ccc(C(=O)NC)cc12.O=C(O)C(F)(F)F | 1.318 |  |
| O=C(O)C(F)(F)F.O=C(O)C(F)(F)F.O=C(O)C(F)(F)F.c1cncc(CN2CCO[C@H]3[C@H](OCCN4CCCC4)CC[C@@H]32)c1 | -1.777 |  |
| Cc1noc(C)c1CN1C[C@H]2CN(Cc3cccc(F)c3)C[C@H]2C1.O=C(O)C(F)(F)F.O=C(O)C(F)(F)F | 50.84 |  |
| Fc1cnc(N2CCCC3(CN(Cc4cccs4)CCO3)C2)nc1.O=C(O)C(F)(F)F (centres undefined) | -13.69 |  |
| COc1ncccc1CN1C[C@H]2CCN(c3ncccn3)C[C@H]2C1.O=C(O)C(F)(F)F | 28.82 |  |
| Cl.Cl.NC[C@H]1[C@H]2CN(Cc3ccccc3)C[C@@H]12 |  | 3.608 |
| CN1C[C@H](NC(=O)c2cscn2)[C@@H]2OCCC[C@@H]21.O=C(O)C(F)(F)F | 54.94 |  |
| CN1CC[C@@H]2OC[C@H](C(=O)N(C)Cc3ccccn3)C[C@@H]2C1.O=C(O)C(F)(F)F.O=C(O)C(F)(F)F | 55.09 |  |
| Cl.Cl.c1cncc(COC[C@@H]2CCC[C@@]23CNCCO3)c1 | 73.99 |  |
| CNC(=O)[C@@H]1[C@H]2CNCCN2C[C@H]1c1ccccc1 | 3 |  |
| Oc1cccc2ccc(CN3CCC4(CCNCC4)C3)nc12 | 61.55 |  |
| O=C(C1CCOC1)N1CCC2(CCNCC2)C1 (centres undefined) | 11.74 |  |

| Compound | Percent Effect (30.3 µM, […]) [%] | Percent Effect (30 µM, 30.03 µM) [%] |
| --- | --- | --- |
| Fc1cnc(N2CCCC3(CCN(Cc4ccoc4)C3)C2)nc1.O=C(O)C(F)(F)F.O=C(O)C(F)(F)F (centres undefined) | 13.62 |  |
| CC(C)N1CC[C@@H]2OC[C@H](C(=O)Nc3cccnc3)C[C@@H]2C1.O=C(O)C(F)(F)F.O=C(O)C(F)(F)F | -12.98 |  |
| COCCN1C[C@@H]2OCCN(c3ccnc(N(C)C)n3)[C@@H]2C1 | 23.22 |  |
| CC(C)(CNc1ccc(C#N)c(C(F)(F)F)c1)C(N)=O | 20.21 |  |
| O=C(Cc1cnccn1)N1C[C@H]2CC[C@@H]1CN(Cc1cscn1)C2 | 50.19 |  |
| CN(C)c1nccc(N2CCO[C@H]3CN(Cc4ccco4)C[C@H]32)n1 | 57.89 |  |
| O=C(O)C(F)(F)F.O=C(O)C(F)(F)F.c1cncc(CO[C@H]2CN(Cc3ccco3)[C@@H]3COC[C@H]23)c1 | 63.54 |  |
| NCC1[C@H]2CN(Cc3cccc(Cl)c3)C[C@@H]12 (some centres undefined) | 88.17 |  |
| Cl.NC(=O)N1CC2(CCNCC2)c2cc(Cl)ccc21 |  | 2.936 |
| CCCN1CCC(c2nc3ccc(C)cn3n2)CC1.O=C(O)C(F)(F)F | 17.32 |  |
| Fc1cccc(CN2C[C@@H]3CN(c4ncccn4)C[C@@H]3C2)c1.O=C(O)C(F)(F)F.O=C(O)C(F)(F)F | 8.696 |  |
| O=C(O)C(F)(F)F.O=C(O)C(F)(F)F.c1ccc(CN2CCN3C[C@H](Oc4cncnc4)C[C@H]3C2)nc1 | 2.199 |  |
| Cl.Cl.NCC1[C@H]2CN(CCc3ccccc3)C[C@@H]12 (some centres undefined) |  | 31.54 |
| Fc1cccnc1O[C@@H]1CN(Cc2ccco2)[C@@H]2CCCO[C@@H]21.O=C(O)C(F)(F)F.O=C(O)C(F)(F)F | 0.2133 |  |
| Cc1cccc(CN2C[C@H](OCc3ccccn3)[C@H]3COC[C@H]32)n1.O=C(O)C(F)(F)F.O=C(O)C(F)(F)F | 10.8 |  |
| Cc1cccc(CN2CCN3C[C@H](Oc4cncnc4)C[C@H]3C2)n1.O=C(O)C(F)(F)F.O=C(O)C(F)(F)F | 42.71 |  |
| CCCc1nc2c(c(C)c(C)n2CCN(C)C)c(N)c1CC | 99.96 |  |
| COCC(=O)N1CCC2(CCN(Cc3cccnc3)C2)CC1.O=C(O)C(F)(F)F.O=C(O)C(F)(F)F | 22.03 |  |
| c1ccc(CN2C[C@@H]3OCCN(c4cccnc4)[C@@H]3C2)nc1 | 55.81 |  |
| Cl.O=C1CC2(CCCNC2)C(=O)N1Cc1ccccc1 (centres undefined) |  | 10.36 |
| CC(C)CCN1C[C@@H]2OCCN(c3ncc(F)cn3)[C@@H]2C1.O=C(O)C(F)(F)F | -5.572 |  |
| CC(C)(O)CNc1ccc(C#N)c(C(F)(F)F)c1 | 100.1 |  |
| N#Cc1ccc(N2CCC(OC3CCOCC3)CC2)cc1Cl | 58.7 |  |
| CC(C)NC(=O)[C@H]1C[C@H]2NCCO[C@@H]2C1 | 20.26 |  |
| CC(C)CN1CCC2(CC1)C(=O)Nc1ccc(C(=O)NC(C)C)cc12.O=C(O)C(F)(F)F | -1.007 |  |
| Cc1cccc(NC(=O)N2CCC(CO)(Nc3ccccc3)CC2)c1 | 33.34 |  |
| Cc1cccc(CN2C(=O)C[C@H]3[C@@H]2CCN3Cc2nccs2)n1.O=C(O)C(F)(F)F.O=C(O)C(F)(F)F | 2.484 |  |

| Compound | Percent Effect (30.3 µM, […]) [%] | Percent Effect (30 µM, 30.03 µM) [%] |
| --- | --- | --- |
| COCC1CC2(CCN(Cc3cccnc3)CC2)CN1C(C)C (centres undefined) | 20.26 |  |
| c1ccc(N2CCCC3(CCN(Cc4nccs4)C3)C2)nc1 (centres undefined) |  | 40.77 |
| O=C(Nc1ccc(F)cc1)N1CCC(CO)(Nc2ccccc2)CC1 | 1.566 |  |
| Cc1ccc(N2CCO[C@H]3CN(Cc4ccncc4)C[C@H]32)nn1.O=C(O)C(F)(F)F.O=C(O)C(F)(F)F.O=C(O)C(F)(F)F |  | 16.14 |
| Cl.Cl.Fc1ccc2c(c1)C1(CCNCC1)CC2NC1CC1 (centres undefined) | 27.52 |  |
| COCC1CC2(CCN(CC3CC3)CC2)CN1Cc1ccccn1.O=C(O)C(F)(F)F.O=C(O)C(F)(F)F (centres undefined) | 40.82 |  |
| CN(C)C[C@H]1C[C@@H]2CN(Cc3ccco3)C[C@@H]2O1.O=C(O)C(F)(F)F.O=C(O)C(F)(F)F | -9.327 |  |
| C[C@@H]1C(=O)NC[C@H]2CN(Cc3ccsc3)C[C@H]21.O=C(O)C(F)(F)F |  | 28.53 |
| COCCN1C[C@@H]2COC[C@@H](CC(=O)NCc3cccnc3)[C@@H]2C1.O=C(O)C(F)(F)F.O=C(O)C(F)(F)F | 44.79 |  |
| CNC(=O)CN1CCC12CCN(C(=O)Cc1ccccc1)C2.O=C(O)C(F)(F)F (centres undefined) | 9.106 |  |
| Cl.NC(Cc1nc(-c2ccccc2)no1)c1ccccc1 (centres undefined) | -5.876 |  |
| O=C(c1ccc2c(c1)OCO2)N1CCC(C(=O)O)(c2ccccc2)CC1 | 0.8951 |  |
| O=C(O)C(F)(F)F.O=C(O)C(F)(F)F.O=C(c1ccco1)N1CCN2C[C@H](OCc3cccnc3)C[C@H]2C1 | 15.93 |  |
| Fc1cnccc1CN1CCC2(CCNCC2)C1 | 25.89 |  |
| COc1ccnc(N2C[C@@H]3CC[C@H](C2)N(CC2CC2)C3)n1 | 37.63 |  |
| CCCN1CCC[C@]2(CCC(=O)N2Cc2ccncc2)[C@H]1CC.O=C(O)C(F)(F)F.O=C(O)C(F)(F)F | -2.592 |  |
| Cn1ccnc1CN1C[C@@H]2OCCN(c3ncccn3)[C@@H]2C1 | 50.19 |  |
| O=C(O)C(F)(F)F.c1cnc(N2CCC3(CCCN(CC4CC4)C3)CC2)nc1 | 32.8 |  |
| Cc1ccc(CN2CCC3(CC2)C(=O)Nc2ccccc23)s1.O=C(O)C(F)(F)F | 7.529 |  |
| CC[C@H](C)[C@@H](CO)NC(C)Cc1ccccc1F (some centres undefined) | 2.411 |  |
| CNC(C)Cc1ccccc1Sc1ccc(O)cc1.Cl (centres undefined) | 66.06 |  |
| Cc1nnc([C@H]2C[C@@H]3CCN(Cc4cc(C)on4)C[C@H]3O2)[nH]1 | 19.71 |  |
| O=C(O)C(F)(F)F.O=C(O)C(F)(F)F.c1ccc(CO[C@@H]2CN(Cc3nccs3)[C@@H]3COC[C@@H]32)nc1 | 56.79 |  |
| CCc1c(C)[nH]c(C2(N)CCCC2)nc1=O.Cl | 9.424 |  |
| Cc1noc(C)c1CN1CCCC2(CCN(C(=O)NC3CC3)C2)C1.O=C(O)C(F)(F)F (centres undefined) |  | 17.52 |
